RMI FANCM FP: blocks RMI1/RMI2 complex binding to FANCM MM2 peptide; Fluorescence polarization, RMI core complex with F-MM2 peptide; stronger effect = lower value; FP signal (polarization) at 33 µM; 0.58% of 70,000 active; in the data active means FP signal below about 40
* hit, by the source's call; ! = repeats disagree. The full list was thinned out, with hits kept by preference.

SMILES	RMI FANCM FP
COCC(=O)N1CCCc2ccc(NS(=O)(=O)Cc3cccc(C)c3)cc21	73
Cc1cc(Cl)c(Cl)cc1S(=O)(=O)Nc1ccccc1C(=O)O	63
CC(C)Oc1ccc(C(=O)Nc2cc3ccccc3cc2NC(=O)c2ccc(OC(C)C)cc2)cc1	61
COc1ccccc1NC(=O)c1oc2ccccc2c1N	70
C=CCN1C(=O)/C(=C\c2cc(C)n(-c3ccc(F)cc3)c2C)C(C(=O)OC)=C1C	31*
CSc1cccc(C(=O)Nc2nnc(-c3cc(C)ccc3C)o2)c1	52
CCc1nnc(NC(=O)CCN2C(=O)/C(=C\c3ccco3)SC2=S)s1	65
CCOC(=O)N1CCc2c(sc(NC(=O)CS(=O)(=O)c3ccccc3)c2C#N)C1	65
Cc1ccc2nc(C)c(NC(=O)Cc3cccs3)c(=O)n2c1	28*
O=C(NCc1ccc2c(c1)OCO2)c1ccc(N2CCOCC2)nc1	56
O=C(CCC1CCCCC1)N1CCN(CCO)CC1	65
COc1ccc(OC)c(S(=O)(=O)Nc2cc(Sc3ccccc3)c(O)c3ccccc23)c1	61
COc1ccc(F)cc1S(=O)(=O)N1CCN(c2ccc(-c3ccc(F)cc3)nn2)CC1	81
CC(C)S(=O)(=O)c1cnc(N)nc1N	54
CC1CCc2oc3c(cc(NS(=O)(=O)c4ccc(Br)cc4)c4ccccc43)c2C1 (stereo unspecified)	35
CCOc1ccc(-c2[nH]ncc2Oc2cccc(OC)c2)c(O)c1	59
CCNc1[nH]c(=S)nc2sc3c(c12)CCN(C)C3	-15*
Cc1nc(-n2nc(-c3ccco3)cc2NC(=O)Cc2ccc(F)cc2)[nH]c(=O)c1C	61
C#CCOC(=O)Nc1cnc(N2CCOCC2)c(C(F)(F)F)c1	38
Cc1coc2ccccc2c1=O	63
COc1ccc(NC(=O)CC2SC(=N)NC2=O)c([N+](=O)[O-])c1 (stereo unspecified)	64
COc1cccc(CSc2nc(CC(=O)Nc3nnc(C)s3)cc(=O)[nH]2)c1	34*
O=C(/C=C/c1ccco1)c1c(-c2ccccc2)c2cc(Cl)ccc2[nH]c1=O	0*
CC(C)S(=O)(=O)c1csc(NC(=O)N=S(C)(=O)c2ccc(Cl)cc2)c1Cl (stereo unspecified)	52
O=C(NC1CC(=O)N(c2ccc3c(c2)OCCO3)C1)N1CCC2(CC1)OCCO2 (stereo unspecified)	63
SMILES	RMI FANCM FP
O=C1OC(=O)c2c(Oc3ccccc3)cc3c4c(c(Oc5ccccc5)cc1c24)C(=O)OC3=O	30*
N=C(N)c1ccc(N)cc1	55
COC(OC)c1ccc2c(N)c(C(=O)Nc3ccc(C(F)(F)F)cc3)sc2n1	39*
O=c1cc(-c2cc(O)c(O)c(O)c2)oc2cc(O)cc(O)c12	71
Cc1cc(NC(=O)C(C)(C)Oc2ccc(Cl)cc2)nc2c1c(=O)oc1ccccc12	75
C(=C\c1ccccc1)/CN1CCN(C(c2ccccc2)c2ccccc2)CC1	54
CCOc1ccccc1CN1C(=O)C(NC(C)=O)c2cc(C)cc(C)c21 (stereo unspecified)	63
O=C(CN(c1ccc(F)cc1)S(=O)(=O)c1cccnc1)N1CCc2ccccc21	68
O=C(NCCn1ncc2c(=O)n(Cc3cccc(Cl)c3)cnc21)c1cccs1	62
CC(=O)Oc1c(-c2ccccc2)oc2c(CC=C(C)C)c3c(c(OC(C)=O)c2c1=O)C=CC(C)(C)O3	60
CS(=O)(=O)c1ccccc1C(=O)Nc1ccc(S(N)(=O)=O)cc1	55
CC1(C)Cc2cccc(OCC(=O)NCc3cccs3)c2O1	57
COc1ccc(-c2cc(-c3ccccc3)nc3sc(C(=O)Nc4nsc(-c5ccccc5)n4)c(N)c23)cc1OC	128
O=C(CCS(=O)(=O)c1ccc(F)cc1)Nc1nnc(-c2cccnc2)o1	57
COCCN1CCCc2ccc(NS(=O)(=O)Cc3cccc(C)c3)cc21	0*
c1csc(-c2ccc(-c3ccno3)s2)c1	69
CN1C(=O)c2cccc(NC(=O)c3cccc(Cl)c3)c2C1=O	73
COC(=O)c1ccc2nc(NC(=O)c3ccc(N(C)C)cc3)sc2c1	-15*
CCOC(=O)N1CCN(C(=O)CSc2nc(=O)n3ccc(C)cc3n2)CC1	29*
COc1cccc(CSc2nc(CC(=O)Nc3ccc(C)c(C)c3)cc(=O)[nH]2)c1	64
COc1ccc(Nc2nc3ccccc3nc2NS(=O)(=O)c2ccc(NC(C)=O)cc2)cc1	7*!
O=C(CC1S/C(=N\N=C2CCCCC2)NC1=O)Nc1ccc([N+](=O)[O-])cc1 (stereo unspecified)	60
CCOC(=O)c1cc(C#N)c(SCC(=O)Nc2ccc(C(C)=O)cc2)[nH]c1=O	55
COc1cc(Cl)c(C)cc1Nc1nc2c(S(=O)(=O)c3ccc(C)c(C)c3)nnn2c2ccccc12	68
FC(F)(F)c1cc(-c2ccc(Cl)cc2)nc2cc(-c3ccccc3)nn12	55
SMILES	RMI FANCM FP
NCC1CCS(=O)(=O)C1 (stereo unspecified)	60
CCOC(=O)N1CCc2c(sc(NC(=O)CCSc3ccc(Cl)cc3)c2C(N)=O)C1	58
Cc1ccc(OCCCC(=O)NCC(C)C)c(C)c1	66
CN(C)c1ccc(/C=C/c2ccccc2)cc1	54
O=C(Cc1csc(SCc2ccc(Br)cc2)n1)NCc1cccs1	80
CCOc1ccc(-c2noc(CSc3nc4ccsc4c(=O)n3C3CC3)n2)cc1	39*
Cc1onc(-c2ccccc2)c1C(=O)NNC(=O)C1CC1	61
Cc1nnc2ccc(N3CCN(S(=O)(=O)c4ccc(OC(F)(F)F)cc4)CC3)nn12	65
COC(=O)c1c(NC(=O)COCC(=O)Nc2sc3c(c2C(=O)OC)CCCCC3)sc2c1CCCCC2	61
COc1cc(-c2ccc(=O)n(CC(=O)Nc3ccc(F)cc3F)n2)cc(OC)c1OC	56
O=c1c2scc(-c3cccc(Cl)c3)c2ncn1Cc1cc(=O)n2ccccc2n1	16*
COc1ccc(OC)c(-n2c(=S)[nH]c3cc(C(=O)Nc4ccc(Oc5ccccc5)cc4)ccc3c2=O)c1	61
CSc1cccc(NC(=O)C2(c3cccs3)CCCC2)c1	62
CC1(C)CC(=O)CC(=O)S1	60
COCCNS(=O)(=O)c1cc(C)c(OC)cc1C	59
Cc1ccc(S(=O)(=O)N(C)c2ccc(OCC(=O)Nc3ccc(OC(F)(F)F)cc3)cc2)cc1	73
COc1ccccc1Oc1cn[nH]c1-c1ccc(O)cc1O	57
CCOC(=O)c1c(N=Cc2ccccc2[N+](=O)[O-])n[nH]c1C	59
Cc1cc(C)c(C#N)c(SCC(=O)NCc2ccco2)n1	71
CCN1CCCC1CNC(=O)c1cc(S(N)(=O)=O)ccc1OC (stereo unspecified)	2*!
CC(=O)[C@H]1CCC2C3C[C@H](C)C4=CC(=O)CC[C@]4(C)C3[C@@H](O)C[C@@]21C (stereo partly specified)	63
O=C(Nc1csc(-c2ccc(Oc3ccc(-c4nc(NC(=O)c5cc(Cl)sc5Cl)cs4)cc3)cc2)n1)c1cc(Cl)sc1Cl	65
Cc1cc2c(cc1C)CSC2	55
CC1CC(C)CN(S(=O)(=O)c2cc3c4c(c2)CCC(=O)N4CCC3)C1 (stereo unspecified)	54
Cc1cc2c(c(=O)o1)C(C(C)C)C(C#N)=C(N)O2 (stereo unspecified)	56
Cc1cc(-c2nnc(NC(=O)C3CC3)o2)n(C)n1	67
Cc1ccc(S(=O)(=O)ON2C(=O)CNC2=O)cc1	52
CCOC(=O)NC(=S)c1cccn1C	55
COc1ccc(CCNC(=O)Cn2cnc3c(nnn3C)c2=O)cc1OC	63
O=C1C(=Cc2ccc(-c3ccc(C(F)(F)F)cc3[N+](=O)[O-])o2)C(=O)c2ccccc21	59

From PubChem
